An excerpt weighted towards active compounds, which were near 6.8% of everything screened.
PINK1 expr mod – changes PINK1 expression; 410,000 tested, 0.2% active; PINK1 immunofluorescence, high-content cytometry, 24 h; Potency, µM (series often up to 76.6 µM), for inactives: top-dose activation (PINK1 increase), most hits filed as activators; active means well fitted activation curve with a large enough effect; inconclusive means small, poorly fitted or top-dose-only effect; cell line not stated here; further: % of control where 0% means no effect; nearly all actives have a fitted effect of over 65% in size
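PINK1 protein, normally rapidly degraded, was detected by immunofluorescence after 24 hour compound treatment of a stable cell line. Titration data (5 concentrations) came from laser-scanning cytometry, with CCCP-treated wells as controls.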
SW480 rerep – inducers of DNA re-replication in SW480 colon cancer cells; 340,000 tested, 1.8% active; SW480 DNA re-replication, Hoechst DNA content imaging, 48 h; Potency, µM (highest dose often 46.1 µM), inactives show top-dose re-replication activation, hits mostly activators; further: % of control where 0% means no effect; nearly all actives have a fitted effect of over 55% in size
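Readout is total intensity of Hoechst-stained nuclei, excited at 405 nm and collected at 500-530 nm. Compound treatment lasted 48 hr at 37 C in 5% CO2 before staining.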
KB-3-1 tox – KB-3-1 parental cell cytotoxicity | KB-3-1 viability, CellTiter-Glo ATP luminescence, 72 h | Potency, µM (highest dose often 46.1 µM), usual class: cytotoxic | 400,000 tested, 1.4% active | AID 1347075; further: on the % scale 0 is the no-effect control and ±100 the full control effect; nearly all actives have a fitted effect of over 60% in size
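Parental KB-3-1 adenocarcinoma cells in phenol-red-free DMEM with 10% FBS were pin-treated with compounds at several concentrations, incubated 72 h at 37 °C, and viability read by CellTiter-Glo luminescence; concentration-effect curves were fitted after normalization.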
MCF10A rereplic – inducers of DNA re-replication in MCF 10A breast cells. MCF 10A DNA re-replication, Hoechst nuclear intensity, 48 h. 350,000 tested, 2.9% active. Potency, µM (highest dose often 46.1 µM), for inactives: at the top dose activity, positive = re-replication, most hits filed as activators; further: % of control where 0% means no effect; nearly all actives have a fitted effect of over 50% in size
TSG101-PTAP inh – blocks PTAP/TSG101 interaction to inhibit HIV-1 budding; Q99816; Fluorescence polarization, FITC-PTAP peptide / Tsg101 binding; Potency, µM (top dose mostly 115 µM), for the others: top-dose activity change, negative = inhibition, most hits filed as inhibitors; 340,000 tested, under 10 active; AID 493005; active means well fitted inhibition curve with a large enough effect in the main read-out, with a control signal flat, not every such curve was filed as active; inconclusive means small, poorly fitted or top-dose-only effect, or effect the other way, or a change in a side signal; inactive means no such curve, though single readings can be large or run the other way; further: % of control where 0% means no effect
Target sequence (Q99816 whole entry, looked up): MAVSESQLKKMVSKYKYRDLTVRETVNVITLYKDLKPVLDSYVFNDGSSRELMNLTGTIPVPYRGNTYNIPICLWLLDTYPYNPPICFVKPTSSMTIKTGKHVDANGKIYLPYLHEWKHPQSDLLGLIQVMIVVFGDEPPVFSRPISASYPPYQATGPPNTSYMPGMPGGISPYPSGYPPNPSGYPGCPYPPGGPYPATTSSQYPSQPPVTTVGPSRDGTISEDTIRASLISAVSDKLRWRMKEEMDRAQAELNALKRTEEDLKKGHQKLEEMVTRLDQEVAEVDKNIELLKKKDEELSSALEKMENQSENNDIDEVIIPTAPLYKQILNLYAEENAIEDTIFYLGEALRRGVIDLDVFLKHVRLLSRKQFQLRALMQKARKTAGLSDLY
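Compounds were pin-transferred onto Tsg101 binding domain (10 uM final) in HEPES pH 7.5 buffer, then FITC-PTAP peptide was added at 50 nM final. After 20 min at RT, polarization reported peptide displacement across a qHTS concentration series.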
KB-V1 cytotox – kills drug-selected multidrug resistant KB-V1 cells; KB-V1 MDR cells viability, CellTiter-Glo, 72 h; Potency, µM (doses to about 46.1 µM), hits mostly cytotoxic; 400,000 tested, 3.4% active; AID 1347076; further: on the % scale 0 is the no-effect control and ±100 the full control effect; nearly all actives have a fitted effect of over 60% in size
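Compound-treated KB-V1 multidrug-resistant cells, 72 h, 37 degrees C; viability by CellTiter-Glo. Fitted qHTS curves give the values.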
An asterisk follows results filed as active; i = inactive; u = inconclusive; x = not tested or not shown; [ ] = another dose, or the depositor's remark. Unless noted, the call rests on the fitted dose curve; in most records, active means well fitted curve in the direction sought with a large enough effect; inconclusive means small, poorly fitted or top-dose-only effect, or another doubt; inactive means no such curve, though single readings can be large; an effect the other way counts as inactive or inconclusive. Potency means the concentration at half of the fitted maximal effect.

SMILES	PINK1 expr mod	SW480 rerep	KB-3-1 tox	MCF10A rereplic	TSG101-PTAP inh	KB-V1 cytotox
CCCC1=C(C(=O)OCC)C(c2ccc(N(C)C)cc2)n2ncnc2N1 (stereo not given)	9%[38.3 µM]	-4%	u	5%	-2%	18µM*
Cc1cc(C=Nc2ccc(/C=C/c3ccnc4ccccc34)cc2)ccc1N(C)C	-1%	x	i	x	x	i
CN=c1scc(-c2cccs2)n1/N=C/c1ccc(O)c(O)c1O	2%	u	u	8%	0%	u
Cc1ccc(OCCSc2nc(-c3ccccc3C)nc3cc(=O)[nH]n23)cc1Cl	2%	x	i	x	x	i
O=C(Nc1nnc(SCc2ccc(F)cc2)s1)c1ccco1	3%	2%	i	0%	0%	i
CC(=O)Nc1ccc(-c2ccnc3c2CC(C)(C(=O)Nc2ccccc2)O3)cc1 (stereo not given)	2%	x	i	x	x	u
Cc1cc(C)cc(-n2c(SCC(=O)Nc3ccccc3F)nc3c(oc4ccccc43)c2=O)c1	0%	x	i	x	x	i
C=CCNC(=S)NN=C1CCCCCCC1	1%	-8%	i	7%	-9%	i
COc1cccc(CN2Cc3cccc4c3[C@H](C=CC4)CC2=O)c1	x	x	i	x	x	u
Cc1ccc(S(=O)(=O)N2CCN(C(=O)CN3CCc4ccccc4C3)CC2)cc1	-1%[38.3 µM]	7%	i	6%	x	4.1µM*
Cc1ccc(C)c(N2CCN(CCCNC(=O)Cn3cc4c(n3)CCC(C)C4)CC2)c1 (stereo not given)	4%	1%	i	-1%	-2%	u
COc1ccc(N(C(C)C(=O)N2CCCC2)S(C)(=O)=O)cc1 (stereo not given)	-1%	-1%	i	7%	-2%	i
COc1cc(CN2CCC3(CCC(CNC(=O)c4cc(C)nn4C)O3)CC2)ccc1F (stereo not given)	0%	x	x	x	x	x
Cc1cccc(-c2cc3nc(-c4ccccc4)cc(N4CCC5(CC4)OCCO5)n3n2)c1	9%	u	i	12%	-2%	i
O=C(c1ccc([N+](=O)[O-])s1)N1CCN(c2cccc(Cl)c2)CC1	u	u	u	u	-6%	16µM*
COc1cc(OC)cc(-c2nnc(SCC(=O)N(C(C)C)C(C)C)o2)c1	u	-1%	i	u	-5%	i
CCOC(=O)c1c(-c2ccc(C)o2)csc1NC(=O)CSc1nncs1	3%[38.3 µM]	0%	i	3%	-7%	15µM*
COc1ccc(-c2noc(C3CCCN(C(=O)c4ccccc4OC)C3)n2)cc1OC (stereo not given)	-1%[38.3 µM]	13%	i	-16%	-9%	i
COc1cccc(NC(=O)CN(C)C(=O)c2ccccc2-c2nc3ccccc3s2)c1	-2%	-7%	i	u	-7%	18µM*
COc1cc(-c2nc3ccc4ccccc4c3c3c2CCC3)cc(OC)c1O	-2%	u	u	15µM*	-2%	u
COc1ccc(CC(=O)N(c2ccccc2)c2nc(C)cs2)cc1	1%	-25%	i	23%	1%	16µM*
Cc1ccc(NC(=O)CSc2nnc(-c3ccco3)c(-c3ccco3)n2)cc1	5%	16µM*	5.8µM*	5.8µM*	-11%	5.2µM*
Cn1c(N=Nc2ccc(N3CCOCC3)cc2)[n+](C)c2ccccc21	u	13µM*	i	26%	u	i
Cc1ccc(NC(=O)c2nc(S(=O)(=O)Cc3ccccc3F)ncc2Cl)cc1	4%	x	i	x	x	u
CN(C)C(=O)CSc1cccc2cccnc12	0%	5.2µM*	u	u	-9%	u
SMILES	PINK1 expr mod	SW480 rerep	KB-3-1 tox	MCF10A rereplic	TSG101-PTAP inh	KB-V1 cytotox
CCC(=O)NC(c1ccc(C)cc1)c1ccc2cccnc2c1O (stereo not given)	2%	0.82µM*	u	u	0%	u
COc1ccc(C#Cc2c(-c3ccc(OC)cc3)oc3ccc(-c4ccc(OC)cc4)cc23)cc1	2%	-15%	i	3%	2%	i
Cc1ccc(S(=O)(=O)N2CCN(C(=O)c3cc(-c4cccs4)nn3-c3ccccc3)CC2)cc1	9%	3%	i	10%	0%	4.6µM*
Cc1ccc(NC(=O)Cn2ncc(Cl)c(Cl)c2=O)cc1S(=O)(=O)N1CCCCC1	0%	8.2µM*	u	4.1µM*	-8%	u
Cc1ccc(C2CC2c2n[nH]c(=S)n2-c2ccc(Cl)cc2)cc1 (stereo not given)	4%[38.3 µM]	3%	u	91%	-7%	16µM*
O=C(Cc1ccc(Cl)cc1)Nc1ccccc1Sc1ccccc1	11%	6%	u	u	-3%	23µM*
Cc1cc(C(F)(F)F)c(C#N)c(=O)[nH]1	0%	-1%	i	-1%	-2%	i
Cc1cc2n(n1)C(c1ccccc1)Nc1ccccc1-2 (stereo not given)	0%	-3%	i	10%	-1%	i
Cc1ccc(N2C(=O)c3cccc4c([N+](=O)[O-])ccc(c34)C2=O)c2cccnc12	14%	2.1µM*	0.065µM*	2.6µM*	-1%	u
O=C(NC1CCN(Cc2ccccc2)CC1)c1ccc(Cn2c(=O)c3ccccc3n(Cc3ccc(F)cc3)c2=O)cc1	1%	x	x	x	x	x
CC(C)c1ccc(C2NC(=O)NC3=C2CCc2ccccc23)cc1 (stereo not given)	5%	0%	15µM*	u	-6%	18µM*
